# According to PubChem BioAssay (NCATS):
# Results filed as inconclusive are left out. Entries that show only a call come without a potency. The source made the active and inactive calls. Unless noted, calls come from the whole dose curve.
# Key:
# [1] = Primary qHTS for Huh7 cytotoxicity: counterscreen for inhibitors of MERS-S pseudotyped particle cell entry (AID 1479147)
# [2] = Primary qHTS for inhibitors of MERS-S pseudo-typed particle cell entry (AID 1479149); note: nearly all actives have a fitted effect of over 60% in size; note: potency is the fitted concentration of half-maximal effect
# [3] = Primary qHTS for Vero E6 cytotoxicity: counterscreen for inhibitors of SARS-S pseudo-typed particle cell entry (AID 1479150)
# [4] = Primary qHTS for inhibitors of SARS-S pseudo-typed particle cell entry (AID 1479145); note: nearly all actives have a fitted effect of over 45% in size; note: potency is the fitted concentration of half-maximal effect
# [5] = biological target: Calcium and integrin-binding protein 1 (Homo sapiens) (UniProt Q99828); test: Confirmatory qHTS for Identification of Calcium Integrin Binding Protein 1 (CIB1) Competitor (AID 1508617; active = well fitted curve in the direction sought with a large enough effect; an effect the other way counts as inactive or inconclusive; note: nearly all actives have a fitted effect of over 65% in size)
# Calcium and integrin-binding protein 1 (Homo sapiens), sequence (Q99828 whole entry, looked up): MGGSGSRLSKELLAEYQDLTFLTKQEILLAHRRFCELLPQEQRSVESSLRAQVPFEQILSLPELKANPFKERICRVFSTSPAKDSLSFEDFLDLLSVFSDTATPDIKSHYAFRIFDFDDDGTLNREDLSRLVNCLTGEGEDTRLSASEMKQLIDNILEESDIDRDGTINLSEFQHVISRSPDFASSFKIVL
# Method in brief: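 Fluorescence polarization competition: CIB1-GST (1 uM final) in 5 mM HEPES pH 7.4, 125 mM NaCl, 5 mM CaCl2, 0.01% Tween20 preincubated 15 min RT with compound (up to 114 uM), then FITC-alphaIIb peptide (100 nM) added, 15 min RT.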
# [6] = biological target: Calcium and integrin-binding protein 1 (Homo sapiens) (UniProt Q99828); test: Validation qHTS for Identification of Calcium Integrin Binding protein 1 (CIB1) Competitor (AID 1508618; active = well fitted curve in the direction sought with a large enough effect; an effect the other way counts as inactive or inconclusive; note: potency is the fitted concentration of half-maximal effect)
# Method in brief: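 CIB1-GST (1 uM final) in 5 mM HEPES pH 7.4, 125 mM NaCl, 5 mM CaCl2, 0.01% Tween20 was preincubated 15 min at room temperature with compound (up to 114 uM), then FITC-alphaIIb peptide (100 nM) added for 15 min; fluorescence polarization read.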
# [7] = biological target: Calcium and integrin-binding protein 1 (Homo sapiens) (UniProt Q99828); test: Primary qHTS for Identification of Calcium Integrin Binding Protein 1 (CIB1) Competitor (AID 1508620; active = well fitted curve in the direction sought with a large enough effect; an effect the other way counts as inactive or inconclusive; note: potency is the fitted concentration of half-maximal effect)
# Method in brief: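 Fluorescence polarization competition: GST-tagged CIB1 (1 uM final) preincubated with compound 15 min at room temperature, then FITC-labelled alphaIIb peptide (100 nM final) added. After 15 min at room temperature, polarization read at Ex 480/Em 540.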
# [8] = Primary qHTS for small molecule stabilizers of the endoplasmic reticulum resident proteome: Secreted ER Calcium Modulated Protein (SERCaMP) assay (AID 1508630; active = well fitted curve in the direction sought with a large enough effect; an effect the other way counts as inactive or inconclusive)
# Method in brief: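 GLuc-SERCaMP-expressing SH-SY5Y cells, pretreated 16 h with compound, are challenged with thapsigargin to empty ER calcium stores; after 4 h, coelenterazine is added directly to the medium and luminescence is imaged.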
# [9] = A High-Content qHTS Against Drug Library for the Identification of Small Molecules that Inhibit DYT1 Early Onset Primary Dystonia-Associated Cell Pathology (AID 1645839); note: series mostly up to about 46 µM
# Method in brief: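 Flp-In T-REx 293 cells with tetracycline-inducible EGFP-delE hTOR1A (WT EGFP-hTOR1A as reference), 800 cells/well; compound added with tetracycline, 48 h at 37 C. Fixed, permeabilized cells imaged; %pathology (punctate TorsinA) primary, cell count counterscreen.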
# [10] = biological target: Cytochrome P450 2D6 (Homo sapiens) (UniProt P10635); test: Cytochrome P450 family 2 subfamily D member 6 (CYP2D6) small molecule antagonists: luciferase biochemical (cell-free) qHTS assay (AID 1645840; active = well fitted curve in the direction sought with a large enough effect in the repeat runs; an effect the other way counts as inactive or inconclusive; note: nearly all actives have a fitted effect of over 55% in size; note: potency is the fitted concentration of half-maximal effect)
# Cytochrome P450 2D6 (Homo sapiens), sequence (P10635 whole entry, looked up): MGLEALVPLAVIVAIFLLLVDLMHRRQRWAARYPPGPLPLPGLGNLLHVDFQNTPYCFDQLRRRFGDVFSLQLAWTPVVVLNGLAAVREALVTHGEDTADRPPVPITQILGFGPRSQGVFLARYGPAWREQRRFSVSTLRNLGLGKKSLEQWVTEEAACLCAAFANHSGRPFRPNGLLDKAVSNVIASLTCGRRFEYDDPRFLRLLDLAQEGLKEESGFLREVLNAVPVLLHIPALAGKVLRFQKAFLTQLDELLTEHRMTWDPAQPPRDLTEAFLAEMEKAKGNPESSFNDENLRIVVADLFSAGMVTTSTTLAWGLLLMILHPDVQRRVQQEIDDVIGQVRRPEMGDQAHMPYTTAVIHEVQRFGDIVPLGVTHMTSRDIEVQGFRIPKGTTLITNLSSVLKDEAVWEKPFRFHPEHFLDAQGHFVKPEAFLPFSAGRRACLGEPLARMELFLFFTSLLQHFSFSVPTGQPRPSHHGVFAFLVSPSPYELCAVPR
# Method in brief: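 P450-Glo luminescent screen: recombinant CYP2D6 enzyme–proluciferin substrate mix preincubated with compound 10 min at room temperature, then NADPH regeneration added for 1 h at room temperature. Detection reagent added for 20 min; luciferin light read as relative luminescence units.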
# [11] = Confirmatory qHTS to identify inhibitors of SARS-CoV-2 cell entry (AID 1645844); note: potency is the fitted concentration of half-maximal effect; nearly all actives have a fitted effect of over 45% in size
# Method in brief: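 HEK293-ACE2 cells were pretreated 1 h with compound, then infected with MLV-based pseudoparticles bearing C-terminally truncated Wuhan-Hu-1 spike for 48 h at 37C; luciferase luminescence normalized to spike PP and bald PP wells.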
# [12] = Cytotoxicity counterscreen for inhibitors of SARS-CoV-2 cell entry (AID 1645845); note: nearly all actives have a fitted effect of over 50% in size
# Method in brief: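 HEK293-ACE2 cells (Expi293F stably expressing human ACE2) seeded overnight, then compound for 1 h plus 48 h at 37C. Viability as ATP content by luminescence; normalized to wells with cells and media-only wells.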
# [13] = Confirmatory qHTS for VERO E6 Cytotoxicity Assay: Counterscreen for SARS-CoV-2 CPE Assay (AID 1508605); note: nearly all actives have a fitted effect of over 60% in size; note: potency is the fitted concentration of half-maximal effect
# [14] = Primary qHTS for inhibitors of La Crosse Virus (LACV) - induced cell death in SH-SY5Y cells (AID 1508616; active = well fitted curve in the direction sought with a large enough effect; an effect the other way counts as inactive or inconclusive; note: potency is the fitted concentration of half-maximal effect)
# Method in brief: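 Luminescent ATP readout (ATPLite 1step, 5 min room temperature) measured rescue from LACV-induced death after 6 days of infection at 0.01 MOI; normalized to infected DMSO wells and uninfected DMSO wells.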
# [15] = biological target: Cytochrome P450 2C9 (Homo sapiens) (UniProt P11712); test: Cytochrome P450 family 2 subfamily C member 9 (CYP2C9) small molecule antagonists: luciferase biochemical (cell-free) qHTS assay (AID 1645842; active = well fitted curve in the direction sought with a large enough effect in the repeat runs; an effect the other way counts as inactive or inconclusive; note: nearly all actives have a fitted effect of over 55% in size; note: potency is the fitted concentration of half-maximal effect)
# Cytochrome P450 2C9 (Homo sapiens), sequence (P11712 whole entry, looked up): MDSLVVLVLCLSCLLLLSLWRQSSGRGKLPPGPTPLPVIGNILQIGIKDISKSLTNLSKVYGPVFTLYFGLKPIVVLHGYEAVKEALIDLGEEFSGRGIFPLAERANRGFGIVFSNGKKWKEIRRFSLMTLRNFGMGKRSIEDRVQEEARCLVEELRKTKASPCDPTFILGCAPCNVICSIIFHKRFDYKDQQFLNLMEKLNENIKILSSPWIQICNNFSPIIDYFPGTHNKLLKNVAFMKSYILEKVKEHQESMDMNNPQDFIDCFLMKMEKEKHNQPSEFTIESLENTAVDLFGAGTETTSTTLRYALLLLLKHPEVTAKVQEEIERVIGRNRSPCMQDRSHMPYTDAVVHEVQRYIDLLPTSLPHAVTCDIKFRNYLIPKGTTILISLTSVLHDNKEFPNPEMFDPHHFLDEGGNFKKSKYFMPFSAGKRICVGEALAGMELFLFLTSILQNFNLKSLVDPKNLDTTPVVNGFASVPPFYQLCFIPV
# Method in brief: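 Luminescence, after 20 min with luciferin detection reagent, reflected CYP2C9 turnover during a 1 h NADPH-driven reaction at 37C. Enzyme-substrate mix contained 0.4% bovine serum albumin and was preincubated with compound 10 min at room temperature.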
# [16] = Confirmatory qHTS for activators (rescue) of SARS-CoV-2 Cytopathic Effect (CPE) (AID 1508606); note: nearly all actives have a fitted effect of over 70% in size
smiles,measurement,setting,value
CN(C)CCc1c[nH]c2ccc(C[C@H]3COC(=O)N3)cc12,Potency,[1],inactive
same,Potency,[2],inactive
same,Potency,[3],inactive
CC[C@@H](CO)NC(=O)[C@@H]1C=C2c3cccc4c3c(cn4C)C[C@H]2N(C)C1,Potency,[4],inactive
same,outcome,[5],inactive
same,Potency,[6],44.7 µM (active)
same,Potency,[7],44.7 µM (active)
same,outcome,[8],inactive
same,Potency,[9],inactive
same,Potency,[10],12.3 µM (active)
O=C(O)c1ccc(-n2nc(-c3ccccc3O)nc2-c2ccccc2O)cc1,Potency,[4],inactive
same,Potency,[3],inactive
same,Potency,[11],30.4 µM (active)
CN(C)CCOC(C)(c1ccccc1)c1ccccn1 (stereo unspecified),Potency,[1],inactive
same,Potency,[2],inactive
same,Potency,[3],inactive
COc1c(C)c2c(c(O)c1C/C=C(\C)CCC(=O)O)C(=O)OC2,Potency,[4],inactive
same,Potency,[3],inactive
same,Potency,[11],0.607 µM (active)
same,Potency,[12],inactive
CN1CCN(CCCN2c3ccccc3Sc3ccc(Cl)cc32)CC1,Potency,[4],22.4 µM (active)
same,Potency,[3],inactive
same,Potency,[13],20 µM (active)
same,Potency,[12],inactive
COC(=O)C1=C(C)NC(C)=C(C(=O)OCC(C)C)C1c1ccccc1[N+](=O)[O-] (stereo unspecified),Potency,[4],35.5 µM (active)
same,Potency,[3],inactive
same,Potency,[11],6.07 µM (active)
CCCCc1nc(Cl)c(CO)n1Cc1ccc(-c2ccccc2-c2nn[nH]n2)cc1,Potency,[1],inactive
same,Potency,[2],inactive
same,Potency,[3],inactive
Nc1ccn([C@@H]2O[C@H](CO)[C@@H](O)C2(F)F)c(=O)n1,Potency,[4],0.794 µM (active)
same,Potency,[3],inactive
same,Potency,[11],0.341 µM (active)
same,Potency,[12],inactive
C[C@H]1O[C@H](O[C@H]2[C@H](O)[C@@H](O)[C@@H](O[C@H]3[C@H](O)[C@@H](O)[C@H](O)O[C@@H]3CO)O[C@@H]2CO)[C@H](O)[C@@H](O)[C@@H]1N[C@H]1C=C(CO)[C@@H](O)[C@H](O)[C@H]1O,Potency,[1],inactive
same,Potency,[2],inactive
same,Potency,[3],inactive
Cc1cccc(C)c1NC1=NCCCS1,Potency,[1],inactive
same,Potency,[2],inactive
same,Potency,[3],inactive
same,Potency,[14],inactive
same,Potency,[6],inactive
same,Potency,[7],inactive
same,outcome,[8],inactive
same,Potency,[9],inactive
same,Potency,[10],15.5 µM (active)
same,Potency,[15],inactive
same,Potency,[12],inactive
CCCCc1oc2ccccc2c1C(=O)c1cc(I)c(OCCN(CC)CC)c(I)c1,Potency,[1],inactive
same,Potency,[2],10 µM (active)
same,Potency,[3],inactive
same,Potency,[13],inactive
same,Potency,[12],inactive
O=C1Nc2ccc(Cl)cc2[C@@](C#CC2CC2)(C(F)(F)F)O1,Potency,[1],inactive
same,Potency,[2],inactive
same,Potency,[3],inactive
same,Potency,[13],inactive
CCCC1CCCCN1 (stereo unspecified),Potency,[1],inactive
same,Potency,[2],inactive
same,Potency,[3],inactive
same,Potency,[14],inactive
same,Potency,[7],inactive
same,Potency,[9],inactive
same,Potency,[15],inactive
same,Potency,[12],inactive
CCC(=O)O[C@H]1[C@H](O[C@@H]2[C@@H](C)[C@H](O[C@H]3C[C@@](C)(OC)[C@@H](O)[C@H](C)O3)[C@@H](C)C(=O)O[C@H](CC)[C@@](C)(O)[C@H](O)[C@@H](C)C(=O)[C@H](C)C[C@@]2(C)O)O[C@H](C)C[C@@H]1N(C)C,Potency,[1],inactive
same,Potency,[2],inactive
same,Potency,[3],inactive
OCCN1CCN(CCCN2c3ccccc3Sc3ccc(Cl)cc32)CC1,Potency,[4],14.1 µM (active)
same,Potency,[3],inactive
same,Potency,[16],inactive
COC(=O)C1=C(C)NC(C)=C(C(=O)OC(C)C)C1c1cccc2nonc12 (stereo unspecified),Potency,[1],inactive
same,Potency,[2],inactive
same,Potency,[3],inactive
C[C@H]1O[C@@H](O[C@H]2[C@@H](O)C[C@H](O[C@H]3[C@@H](O)C[C@H](O[C@H]4CC[C@@]5(C)[C@H](CC[C@@H]6[C@@H]5CC[C@]5(C)[C@@H](C7=CC(=O)OC7)CC[C@]65O)C4)O[C@@H]3C)O[C@@H]2C)C[C@H](O)[C@@H]1O,Potency,[4],inactive
same,Potency,[2],inactive
same,outcome,[8],inactive
same,Potency,[10],inactive
same,Potency,[15],inactive
NNc1nncc2ccccc12,Potency,[4],inactive
same,Potency,[2],inactive
same,Potency,[12],inactive
C=C(C)[C@H]1Cc2c(ccc3c2O[C@@H]2COc4cc(OC)c(OC)cc4[C@@H]2C3=O)O1,Potency,[4],inactive
same,Potency,[2],inactive
same,Potency,[14],0.316 µM (active)
same,Potency,[6],inactive
same,Potency,[7],inactive
same,outcome,[8],inactive
same,Potency,[10],inactive
same,Potency,[15],6.17 µM (active)
C=C1CC[C@@]2(O)[C@H]3Cc4ccc(O)c5c4[C@@]2(CCN3CC2CC2)[C@H]1O5,Potency,[1],inactive
same,Potency,[2],inactive
same,Potency,[3],inactive
same,Potency,[14],inactive
same,Potency,[7],inactive
same,Potency,[9],inactive
same,Potency,[10],2.75 µM (active)
same,Potency,[15],inactive
same,Potency,[12],inactive
NC1[C@H]2CN(c3nc4c(cc3F)c(=O)c(C(=O)O)cn4-c3ccc(F)cc3F)C[C@@H]12 (stereo partly specified),Potency,[1],inactive
same,Potency,[2],inactive
same,Potency,[3],inactive
CC(C)Oc1ccc2c(=O)c(-c3ccccc3)coc2c1,Potency,[4],inactive
same,Potency,[12],inactive
CS(=O)(=O)CCNCc1ccc(-c2ccc3ncnc(Nc4ccc(OCc5cccc(F)c5)c(Cl)c4)c3c2)o1,Potency,[1],inactive
same,Potency,[2],inactive
same,Potency,[3],inactive
OCCN1C[C@H](O)[C@@H](O)[C@H](O)[C@H]1CO,Potency,[1],inactive
same,Potency,[2],inactive
same,Potency,[3],inactive
Nc1nc(N)c2nc(-c3ccccc3)c(N)nc2n1,Potency,[4],inactive
same,Potency,[2],inactive
same,Potency,[3],inactive
same,Potency,[12],inactive
C=C1C[C@@H]2[C@H](CC[C@]3(C)C(=O)CC[C@@H]23)[C@@]2(C)C=CC(=O)C=C12,Potency,[14],inactive
same,Potency,[7],inactive
same,Potency,[10],inactive
Clc1ccc(COC(Cn2ccnc2)c2ccc(Cl)cc2Cl)cc1 (stereo unspecified),Potency,[14],inactive
same,Potency,[7],inactive
same,Potency,[10],0.219 µM (active)
CC(=O)O[C@]1(C(C)=O)CC[C@H]2[C@@H]3C=C(Cl)C4=CC(=O)[C@@H]5C[C@@H]5[C@]4(C)[C@H]3CC[C@@]21C,Potency,[1],inactive
same,Potency,[3],inactive
COc1cc2nc(N(C)CCCNC(=O)C3CCCO3)nc(N)c2cc1OC (stereo unspecified),Potency,[1],inactive
same,Potency,[3],inactive
CN(C)CC/C=C1\c2ccccc2COc2ccccc21,Potency,[1],inactive
same,Potency,[3],inactive
same,Potency,[12],inactive
CN(C)CCC=C1c2ccccc2C=Cc2ccccc21,Potency,[1],inactive
same,Potency,[3],inactive
same,Potency,[13],inactive
same,Potency,[12],inactive
